# Screening data as filed in PubChem BioAssay.
# A selection: hits, their analogues and other compounds. The true share with any hit is near 1.2%.
# GSH bead fluor – compound fluorescence on glutathione beads, profiling panel, artefact control, biophysical, 488/530 nm, flow cytometry; GSH beads flow cytometry, compound fluorescence 488/530 nm; stronger effect = higher value; fluorescence (KMESF) at 10 µM; actives 0.25% (n = 190,000); in the data active means fluorescence above about 89;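 further: glutathione beads carrying GST-tagged Bcl family fusion proteins plus one bare bead set; values are compound well signal with DMSO vehicle wells as background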
# RGS7-Gao – RGS7-Galphao binding modulators, primary screen, biochemical, multiplexed bead flow cytometry. Guanine nucleotide-binding protein G(o) subunit alpha (Homo sapiens), P09471. actives lie on both sides. binding response (% of control), % at 10 µM. actives 0.35% (n = 220,000); in the data active means binding response below about 49% or above about 150%; inconclusive means no clear call, values can overlap the other calls; inactive means in between;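 further: fluorescent Galphao held in activated GDP-AlF4 state binding bead-coupled RGS7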
# RGS4-Gao reg – modulators of RGS4 binding to Galphao, primary screen, biochemical, multiplexed bead flow cytometry; binding response (% of control), % at 10 µM; actives 0.33% (n = 220,000); AID 1415, 2008; actives lie on both sides; Guanine nucleotide-binding protein G(o) subunit alpha (Homo sapiens), P09471; in the data active means binding response below about 49% or above about 150%; inactive means in between;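 further: fluorescent Galphao activated with aluminum fluoride binding bead-coupled RGS4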
# RGS16-Gao – modulators of RGS16 binding to Galphao, primary screen, biochemical, human proteins, multiplexed bead flow cytometry | binding response (% of control), % at 10 µM | bead-based flow cytometry RGS16-Galphao binding, fluorescence; actives lie on both sides | actives 0.38% (n = 220,000) | Regulator of G-protein signaling 16 (Homo sapiens) + Guanine nucleotide-binding protein …; call rule not given here;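 further: Galphao activated by GDP with aluminum fluoride before binding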
# Target sequence (O15492 whole entry, looked up): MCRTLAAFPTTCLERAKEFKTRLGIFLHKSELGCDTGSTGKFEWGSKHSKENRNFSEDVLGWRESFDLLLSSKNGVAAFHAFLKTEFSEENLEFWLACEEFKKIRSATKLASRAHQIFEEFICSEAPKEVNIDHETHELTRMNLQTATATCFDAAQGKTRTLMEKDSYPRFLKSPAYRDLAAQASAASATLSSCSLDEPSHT
# Target sequence (P09471 whole entry, looked up): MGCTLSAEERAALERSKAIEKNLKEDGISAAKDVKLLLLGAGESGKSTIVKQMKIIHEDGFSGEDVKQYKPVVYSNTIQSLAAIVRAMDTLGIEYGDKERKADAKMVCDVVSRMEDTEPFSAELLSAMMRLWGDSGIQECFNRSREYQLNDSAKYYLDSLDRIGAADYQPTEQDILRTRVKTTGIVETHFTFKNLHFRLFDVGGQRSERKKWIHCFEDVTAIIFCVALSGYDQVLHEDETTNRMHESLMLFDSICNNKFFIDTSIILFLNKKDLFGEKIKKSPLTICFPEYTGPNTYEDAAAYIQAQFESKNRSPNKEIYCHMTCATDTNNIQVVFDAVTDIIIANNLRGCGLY
# RGS8-Gao – RGS8-Galphao binding modulators, primary screen, biochemical, multiplexed bead flow cytometry; actives lie on both sides; Guanine nucleotide-binding protein G(o) subunit alpha (Homo sapiens), P09471; actives 0.34% (n = 220,000); response (percent of control binding), % at 10 µM; AID 1423, 2008; in the data active means response below about 60% or above about 140%; inactive means in between;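 further: Galphao activated as the GDP aluminium fluoride complex binding bead-coupled RGS8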
# Avidin bead fluor – green autofluorescence of compounds with avidin beads – biophysical, 488/530 nm, flow cytometry, artefact control, profiling panel. actives 0.38% (n = 220,000). fluorescence (KMESF) at 10 µM. AID 1775, 2009. compound fluorescence 488/530 nm; stronger effect = higher value; in the data active means fluorescence above about 47
# Active calls of the source: *; ? = inconclusive; . = no result given; + = active, no number; ! = repeats disagree; [ ] = dose if it differs, or a comment.
SMILES,GSH bead fluor,RGS7-Gao,RGS4-Gao reg,RGS16-Gao,RGS8-Gao,Avidin bead fluor
Cc1cccc(-c2nc(CSCC(=O)NCCCN3CCOCC3)c(C)o2)c1,14,103,102,105,100,7
Nc1c(C(=O)NCc2ccco2)sc2nc(N3CCOCC3)c3c(c12)CCCC3,9,114,104,105,99,62*
CN(C)C(=S)Nc1ccc2c(c1)OCO2,10,95,97,95,94,9
CC(=O)Oc1ccc2c(c1)Oc1cc(OC(C)=O)ccc1C21OC(=O)c2ccccc21,200*,628*[activator],581*[activator],888*[activator],165*[activator],399*
CCOC(=O)c1nn(-c2ccccc2)c(=O)cc1SC(C)CC (stereo not drawn),32,144,110,103,101,100*
CCOc1cccc(/C(O)=C2/C(=O)C(=O)N(Cc3cccnc3)C2c2ccco2)c1 (stereo not drawn),7,121,103,100,100,58*
CSc1cccc(NC(=O)CSc2nnc(C)s2)c1,109*,101,98,93,98,6
O=C(Nc1c(C(=O)Nc2cccc3ccccc23)cnn1-c1ccccc1)c1ccco1,99*,99,101,105,101,7
O=C(CN1CCOCC1)NCc1ccccc1,31,135,102,98,99,62*
CC1=CS(=O)(=O)CC1SC(=S)N(C)C1CCS(=O)(=O)C1 (stereo not drawn),17,103,103,98,100,9
CCOC(=O)N1CCC(NC(=O)c2ccc(N3CCC4(CC3)OCCO4)c([N+](=O)[O-])c2)CC1,16,101,100,99,99,14
CC1CCCC(NC(=S)Nc2cccc(S(=O)(=O)N(C)C)c2)C1C (stereo not drawn),15,101,102,110,100,22
COc1ccc(OCC(=O)Nc2c3c(nn2C(C)(C)C)CSC3)cc1,14,102,100,100,98,7
COC(=O)c1c(N2C(=O)[C@H]3[C@@H](C2=O)[C@]2(C(=O)Nc4ccc(C)cc42)N2CCC[C@@H]32)sc(C)c1C,13,103,98,100,100,7
CCCCN(CCCC)S(=O)(=O)c1ccc(NS(=O)(=O)c2ccc(NC(C)=O)cc2)cc1,6,102,102,99,102,6
CC(Oc1ccc(Cl)cc1Cl)c1nc(-c2ccc(NC(=O)c3ccncc3)cc2)no1 (stereo not drawn),97*,96,102,101,94,4
COc1ccc(/C=N/n2c(N)c(S(=O)(=O)c3cccs3)c3nc4ccccc4nc32)cc1OC,16,97,89,95,91,47*
CC(C)(C)N/C=C(\C#N)S(=O)(=O)c1ccc(Br)cc1,.,?,100,100,101,8
Cc1[nH]c2ccccc2c1/C=N/NC(=O)C1CC1(c1ccccc1)c1ccccc1 (stereo not drawn),9,148,142,140,107,31
CCOC(=O)C(NC(=O)CC)(Nc1nc2c(s1)CCCC2)C(F)(F)F (stereo not drawn),156*,107,116,111,106,7
CCCN(CCC)S(=O)(=O)c1ccc(NS(=O)(=O)c2ccc(F)cc2)cc1,19,110,102,101,99,52*
OCC#CCSc1nnc(-c2ccncc2)o1,251*,100,102,100,101,17
CSc1snc(SCC(N)=O)c1C#N,15,98,102,104,100,8
COc1ccc(CNC(=O)C2CC(c3ccccc3[N+](=O)[O-])=NO2)cc1 (stereo not drawn),13,100,99,99,103,32
O=C(NCCSc1ccccc1)c1ccc(Br)cc1,18,97,101,102,102,16
SMILES,GSH bead fluor,RGS7-Gao,RGS4-Gao reg,RGS16-Gao,RGS8-Gao,Avidin bead fluor
Cc1ccc(C(C(=O)NC2CCCC2)N(C(=O)Cc2cccs2)c2cccc(C)c2C)o1 (stereo not drawn),28,97,104,106,101,14
Cc1cc(C)c[n+](-c2nc3ccccc3nc2C(=C=[N-])C#N)c1,238*!,100,83,87,95,24
COc1cccc(NC(=O)c2ccccc2-c2nc(-c3ccccc3)no2)c1,36,87,88,88,91,15
CCN1/C(=C/C=C/c2oc3ccc(-c4ccccc4)cc3[n+]2CC)Oc2ccc(-c3ccccc3)cc21,640*,+[activator],+[activator],+[activator],300*[activator],994*
N#CCOC(=O)C1CSC2(c3ccc(Br)cc3)CCC(=O)N12 (stereo not drawn),11,103,103,120,111,25
O=C(CCCc1nc(-c2ccccc2)no1)N1CCOCC1,248*,102,95,71,100,3
Cn1c(=S)n(C)c2ccccc21,17,116,105,103,96,84*
COc1ccc(/C=C/CN2CCN(Cc3ccc(F)cc3)C(CCO)C2)cc1 (stereo not drawn),12,89,92,96,91,11
Cn1c2ccccc2c2c(C(=O)N3CCN(C(=O)c4ccco4)CC3)cn(C3CCCCC3)c(=O)c21,149*,71,65,62,93,11
O=C(CSCc1ccccc1)Nc1cccc(C(=O)Nc2ccc(C(=O)O)cc2)c1,19,117,102,102,99,53*
CC1C(=O)CCC1(C(=O)O)c1ccccc1 (stereo not drawn),13,110,114,118,101,49*
CCCCCCn1c(SCC(=O)c2c(N)n(C)c(=O)n(C)c2=O)nc2ccccc21,45,101,104,107,109,7
O=C(N/N=C/c1ccc(-c2ccc(S(=O)(=O)Nc3ncccn3)cc2)o1)c1cc2ccccc2cc1O,28,102,112,101,100,50*
Cc1ccccc1CSCC(=O)NC(=O)NCc1ccco1,261*,92,91,104,101,6
S=C(Nc1cccc2ccccc12)NN1CCOCC1,24,116,117,116,104,47*
CC(=C/C(=O)O)/C(=C/c1ccccc1)C(=O)O,20,103,104,108,102,7
COc1ccc(CCNC(=O)c2ccc(C)s2)cc1OC,13,?,101,98,101,13
CCCCC1C(C#N)=C(C)NC2=C1C(=O)CC(C)(C)C2 (stereo not drawn),253*,103,100,104,103,6
Cc1ccccc1OCCSc1nc2ncnc(N)c2[nH]1,21,101,104,106,102,5
COc1cccc(C(=O)Nc2c(C)n[nH]c2C)c1,17,116,117,119,105,55*
Cc1ccc2cccnc2c1NC(=S)NC(=O)c1ccccc1,14,104,100,99,99,37
